# Results: the supplement of paper PMC3545927
# The other results are listed elsewhere or left out. How many sequences the whole screen found active is unknown.
# B1: HC1799 (peptide)
# chain: CAPEMEECSQAGNASASA
# B2: FS-3177 (peptide)
# chain: CARYKRKSDEAGNASASA
# B3: FS-2550 (peptide)
# chain: CARERRRAAKAGNASASA
# B4: FS-3135 (peptide)
# chain: CARYKKAVFRAGNASASA
# B5: FS-1979 (peptide)
# chain: CARYKRKMTQAGNASASA
# B6: FS-2486 (peptide)
# chain: CARERRDSGVAGNASASA
# B7: FS-2537 (peptide)
# chain: CARYKRMVERAGNASASA
# B8: FS-2137 (peptide)
# chain: CARERRDAGRAGNASASA
# B9: FS-2010 (peptide)
# chain: CARERRWDRGAGNASASA
# B10: FS-2223 (peptide)
# chain: CARNVRFSDEAGNASASA
# B11: FU3 (peptide)
# chain: CARERREVVRAGNASASA
# B12: HC1918 (peptide)
# chain: CATTPCSGTWAGNASASA
# B13: HC1204 (peptide)
# chain: CAAEEYVEIRAGNASASA
# B14: HC175 (peptide)
# chain: CAQIVGGVYLAGNASASA
# B15: HC2033 (peptide)
# chain: CAVVRCSMSYAGNASASA
# B16: FS-2661 (peptide)
# chain: CARERRTLSVAGNASASA
# B17: FS-2009 (peptide)
# chain: CARENRSLFTAGNASASA
# B18: FS-2472 (peptide)
# chain: CARYKRAGESAGNASASA
# B19: FS-2330 (peptide)
# chain: CARERRADHVAGNASASA
# B20: FS-3219 (peptide)
# chain: CARERRNAIRAGNASASA
# B21: FS-2660 (peptide)
# chain: CARERRRLMSAGNASASA
# B22: FS-1696 (peptide)
# chain: CARERRDVQRAGNASASA
# B23: FS-2659 (peptide)
# chain: CARERRDLFTAGNASASA
# B24: FS-2487 (peptide)
# chain: CARERRGPATAGNASASA
# B25: HC922 (peptide)
# chain: CAAGCAWYELAGNASASA
# B26: HC1794 (peptide)
# chain: CAKEMEECSQAGNASASA
# B27: HC2405 (peptide)
# chain: CAEVPCHRPLAGNASASA
# B28: FS-2485 (peptide)
# chain: CAREQRDVERAGNASASA
# B29: FS-2658 (peptide)
# chain: CAREQRDICEAGNASASA
# B30: FS-3245 (peptide)
# chain: CAREQRSNGLAGNASASA
# B31: HC1396 (peptide)
# chain: CAKVTFDRLQAGNASASA
# B32: FS-961 (peptide)
# chain: CASIERVKRQAGNASASA
# B33: HC221 (peptide)
# chain: CAKVIDTLTCAGNASASA
# B34: FS-303 (peptide)
# chain: CASVERIKRQAGNASASA
# B35: FS-681 (peptide)
# chain: CAKVIRHKRQAGNASASA
# B36: HC1991 (peptide)
# chain: CADVCCSMSYAGNASASA
# B37: HC1871 (peptide)
# chain: CATTDCSGSWAGNASASA
# B38: HC1968 (peptide)
# chain: CAEWTTPCSGAGNASASA
# B39: HC83 (peptide)
# chain: CAVVCVSMSYAGNASASA
# B40: FS-2189 (peptide)
# chain: CARTKREAGAAGNASASA
# B41: FS-3053 (peptide)
# chain: CARRKRHDIAAGNASASA
# B42: FS-2451 (peptide)
# chain: CARRKRKGSDAGNASASA
# B43: FS-1756 (peptide)
# chain: CARNHRDAGAAGNASASA
# B44: FS-2227 (peptide)
# chain: CARRGRSGGAAGNASASA
# B45: FS-2371 (peptide)
# chain: CARRKRSAALAGNASASA
# B46: FS-1779 (peptide)
# chain: CARRKRSAGAAGNASASA
# B47: HC2543 (peptide)
# chain: CASTPCSAALAGNASASA
# B48: FS-1729 (peptide)
# chain: CARKNRPAGAAGNASASA
# B49: FS-1994 (peptide)
# chain: CARAQRSAGAAGNASASA
# Target: furin, P09958
# Assay: furin cleavage Z-score vs untreated control; higher = more cleavage, active = 3.5 or more, inactive = 1 or less, 8 variable residues between constant flanks
# Experimental: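 Multiplexed peptide-cDNA fusion cleavage assay. 8-mer variable peptides flanked by constant Cys-Ala (N-term) and Ala-Gly-Asn-Ala-Ser-Ala-Ser-Ala (C-term) and conjugated to a cDNA oligonucleotide were bead-immobilised via the N-terminus. They were treated with purified furin at a 1:10 enzyme:substrate ratio in 50 mM HEPES pH 7.5, 1 mM CaCl2, 100 mM NaCl for 7.5, 15 or 30 min. Released cDNA was counted by next-generation sequencing, and log counts versus no-furin controls were lowess-adjusted and converted to robust Z-scores.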
# Chain of furin, P09958 (P09958 whole entry): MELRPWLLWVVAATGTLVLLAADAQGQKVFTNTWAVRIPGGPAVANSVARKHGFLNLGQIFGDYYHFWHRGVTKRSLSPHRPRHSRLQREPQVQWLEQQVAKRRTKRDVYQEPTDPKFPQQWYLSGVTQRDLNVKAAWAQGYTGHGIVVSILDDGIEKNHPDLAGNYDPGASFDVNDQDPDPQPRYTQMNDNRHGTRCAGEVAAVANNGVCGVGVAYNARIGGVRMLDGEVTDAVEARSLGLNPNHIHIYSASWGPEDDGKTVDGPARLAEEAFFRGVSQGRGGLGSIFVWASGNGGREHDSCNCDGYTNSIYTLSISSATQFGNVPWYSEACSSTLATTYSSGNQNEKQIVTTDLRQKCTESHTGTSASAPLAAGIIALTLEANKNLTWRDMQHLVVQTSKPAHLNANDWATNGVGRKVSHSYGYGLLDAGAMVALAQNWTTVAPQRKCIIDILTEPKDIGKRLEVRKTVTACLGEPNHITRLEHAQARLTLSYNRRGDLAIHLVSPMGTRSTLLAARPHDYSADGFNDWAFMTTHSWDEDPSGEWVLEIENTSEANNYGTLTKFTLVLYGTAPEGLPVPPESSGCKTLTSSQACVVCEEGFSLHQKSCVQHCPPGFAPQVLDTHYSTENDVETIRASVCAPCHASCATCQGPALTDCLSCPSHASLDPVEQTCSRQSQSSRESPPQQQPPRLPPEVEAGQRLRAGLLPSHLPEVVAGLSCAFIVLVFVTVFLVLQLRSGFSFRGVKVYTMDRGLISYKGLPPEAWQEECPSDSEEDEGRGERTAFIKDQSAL
Sequence,furin cleavage Z-score (7.5 min),furin cleavage Z-score (15 min),furin cleavage Z-score (30 min)
B1,0.387 (inactive),0.44 (inactive),0.854 (inactive)
B2,5.32 (active),5.6 (active),5.8 (active)
B3,0.778 (inactive),0.314 (inactive),1.46
B4,2,0.2 (inactive),2.99
B5,-0.853 (inactive),-0.612 (inactive),-0.101 (inactive)
B6,-0.528 (inactive),-0.224 (inactive),0.24 (inactive)
B7,7.23 (active),7.48 (active),6.63 (active)
B8,9.55 (active),10.7 (active),9.14 (active)
B9,-1.3 (inactive),-0.408 (inactive),1.72
B10,0.545 (inactive),-0.141 (inactive),-1.68 (inactive)
B11,10.2 (active),11.3 (active),10.9 (active)
B12,0.438 (inactive),1.03,0.941 (inactive)
B13,-0.657 (inactive),2,-1.07 (inactive)
B14,-0.135 (inactive),-2.24 (inactive),-1.9 (inactive)
B15,1.28,0.684 (inactive),-0.612 (inactive)
B16,0.891 (inactive),2.33,3.01
B17,0.285 (inactive),-0.333 (inactive),-1.13 (inactive)
B18,8.25 (active),10.6 (active),7.78 (active)
B19,1.39,0.278 (inactive),2.34
B20,3.48,4.37 (active),4.64 (active)
B21,-1.21 (inactive),-0.546 (inactive),0.262 (inactive)
B22,10.6 (active),13.2 (active),9.38 (active)
B23,5.35 (active),8.1 (active),7.97 (active)
B24,-1.34 (inactive),0.671 (inactive),-0.709 (inactive)
B25,-0.796 (inactive),-1.42 (inactive),-1.58 (inactive)

Sequence,furin cleavage Z-score (7.5 min),furin cleavage Z-score (15 min),furin cleavage Z-score (30 min)
B26,0.752 (inactive),0.717 (inactive),0.689 (inactive)
B27,0.138 (inactive),-0.494 (inactive),0.866 (inactive)
B28,1.98,3.86 (active),2.52
B29,0.169 (inactive),0.317 (inactive),0.297 (inactive)
B30,-0.772 (inactive),0.724 (inactive),1.43
B31,-1.13 (inactive),-0.299 (inactive),-2.04 (inactive)
B32,10.9 (active),11.9 (active),7.3 (active)
B33,-1.35 (inactive),-0.249 (inactive),-0.555 (inactive)
B34,12.4 (active),11.8 (active),10.6 (active)
B35,12.7 (active),12.4 (active),9.91 (active)
B36,-0.0698 (inactive),-0.573 (inactive),1.23
B37,-0.934 (inactive),-0.299 (inactive),-0.368 (inactive)
B38,-0.833 (inactive),-0.0659 (inactive),0.694 (inactive)
B39,0.357 (inactive),0.79 (inactive),-0.758 (inactive)
B40,10.6 (active),10.5 (active),7.02 (active)
B41,9.56 (active),8.72 (active),8.78 (active)
B42,0.854 (inactive),2.01,1.02
B43,1.3,0.109 (inactive),0.263 (inactive)
B44,-0.325 (inactive),-0.173 (inactive),-0.877 (inactive)
B45,10.8 (active),11.7 (active),9.76 (active)
B46,11.3 (active),10.7 (active),8.77 (active)
B47,-1.2 (inactive),-0.501 (inactive),0.383 (inactive)
B48,-0.275 (inactive),-0.752 (inactive),-0.0808 (inactive)
B49,0.322 (inactive),0.0646 (inactive),1.56
